A selection: hits, their analogues and other compounds. The true share with any hit is near 2.8%.
IP6K1 inhibitor: blocks human inositol hexakisphosphate kinase 1; actives 0.81% (n = 140,000); Q92551; activity change, % (series mostly up to about 58 µM); IP6K1 kinase, ADP-Glo luminescence, 2 h; hits give low values; AID 1645851; in the data active = activity change below about -25%; also: % is scaled to controls: 0 for no effect and ±100 for the full control effect
Target sequence (Q92551 whole entry, looked up): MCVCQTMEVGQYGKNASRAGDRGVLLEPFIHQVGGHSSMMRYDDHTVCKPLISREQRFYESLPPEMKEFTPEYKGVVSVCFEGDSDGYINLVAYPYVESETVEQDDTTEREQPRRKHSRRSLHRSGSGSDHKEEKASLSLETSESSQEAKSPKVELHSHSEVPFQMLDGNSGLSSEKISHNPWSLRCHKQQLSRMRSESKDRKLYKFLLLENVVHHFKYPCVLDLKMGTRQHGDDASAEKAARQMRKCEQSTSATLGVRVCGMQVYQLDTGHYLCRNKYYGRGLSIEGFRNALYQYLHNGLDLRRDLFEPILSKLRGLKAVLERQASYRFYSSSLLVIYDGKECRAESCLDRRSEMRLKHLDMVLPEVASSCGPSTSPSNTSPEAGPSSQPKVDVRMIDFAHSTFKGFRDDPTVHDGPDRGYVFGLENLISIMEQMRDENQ
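ADP-Glo luminescence measures ADP made by human IP6K1 during a 2 h RT reaction with ATP/IP6 (mix at 1.3 mM/130 uM); top library doses 57.5 and 19.1 uM final.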
KDM5B inhibitor: inhibitors of human KDM5B histone demethylase; actives 2.6% (n = 220,000); Q9UGL1; KDM5B demethylase, FDH-coupled NADH fluorescence (FDH is formaldehyde dehydrogenase); Potency, µM (titrated, usually from 57.7 µM), hits mostly inhibitors; active = well fitted inhibition curve with a large enough effect; inconclusive = small, poorly fitted or top-dose-only effect; inactive = no such curve, though single readings can be large or run the other way; also: potency is read from the fitted curve at half-maximal effect; 0% is about no effect; nearly all actives have a fitted effect of over 70% in size
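qHTS format, multiple compound concentrations. Buffer 50 mM HEPES pH 7.5/0.01% Tween-20; 200 nM KDM5BΔAP final; 10 min compound preincubation; substrate-mix levels 12.5 µM peptide, 25 µM α-KG, 0.25 mM NAD⁺; 30 min RT; ΔRFU.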
An asterisk follows results filed as active.

Results for CN(C)c1cccc(C(=O)NC2CCN(c3cc(-c4ccccc4)[nH]n3)CC2)c1 ?
IP6K1 inhibitor: 15; KDM5B inhibitor: 20µM*

What do the screens show for `CC(C)(C)c1nc(C(=O)NCCc2ccc(Cl)cc2)n2ccncc12`?
IP6K1 inhibitor: 11; KDM5B inhibitor: 79µM*

How did COc1ccc(C(=O)N2CC[C@@H]3CN(c4cnccn4)[C@@H]3C2)c(OC)n1 do in these assays?
IP6K1 inhibitor: 26; KDM5B inhibitor: 32µM*

What do the screens show for `O=C(CC(c1ccccc1)c1ccccc1)Nc1ccc(Oc2ccccc2)cc1`?
KDM5B inhibitor: inactive

Results for O=C(Cn1ccn2nc(-c3ccccc3)c(CO)c2c1=O)Nc1ccccc1C(F)(F)F ?
IP6K1 inhibitor: 10; KDM5B inhibitor: 20µM*

How did Cn1cnc2cc(-c3ccc(F)cc3)cc(C(=O)NCCCn3ccnc3)c21 do in these assays?
IP6K1 inhibitor: 0; KDM5B inhibitor: 40µM*

How did CCC(O)c1cc2n(n1)CCN(C(=O)CCc1cn3ccccc3n1)C2 (stereo not drawn) do in these assays?
IP6K1 inhibitor: 10; KDM5B inhibitor: 11µM*

Results for O=C(Nc1ccccc1)c1nc2c(o1)CCN(Cc1ccccc1)CC2 ?
IP6K1 inhibitor: 5; KDM5B inhibitor: inconclusive

How did COc1cc(-c2cc(C)c3cccc(OC)c3n2)cc2c1OCCN(C(=O)CCN)C2 do in these assays?
IP6K1 inhibitor: -8; KDM5B inhibitor: 28µM*

How did CC(=O)C1=CCC2C3CC=C4CC(O)CCC4(C)C3CCC12C (stereo not drawn) do in these assays?
KDM5B inhibitor: inactive

What do the screens show for `COCCNc1ccc(-c2noc([C@@H]3CCCN3Cc3cc(OC)c(OC)c(OC)c3)n2)cn1`?
IP6K1 inhibitor: 14; KDM5B inhibitor: inconclusive

How did CC(=O)N1CCCC(CNc2nccc(-c3c(C)nn(C)c3C)n2)C1 (stereo not drawn) do in these assays?
IP6K1 inhibitor: -9; KDM5B inhibitor: 28µM*

Results for COc1nccnc1NC1CCN(C(=O)c2cccc(C)c2)CC1 ?
IP6K1 inhibitor: 18; KDM5B inhibitor: 32µM*

What do the screens show for `COc1cc(NC(=O)c2ccc(N3C(=O)CCS3(=O)=O)cc2)cc(OC)c1OC`?
KDM5B inhibitor: inactive

What do the screens show for `Cc1cccc(-n2cccc2C=O)c1C`?
KDM5B inhibitor: inactive

Results for O=C(O)c1ccc(-c2nc3ccncc3[nH]2)cc1 ?
IP6K1 inhibitor: 0; KDM5B inhibitor: inconclusive

What do the screens show for `COCC1(CNC(=O)c2cccc(OC)c2)C[C@@H](O)[C@@H](O)C1` (stereo partly drawn)?
IP6K1 inhibitor: 3; KDM5B inhibitor: inactive

How did CCc1ccc(NC(=O)Cn2ccn3nc(-c4ccc(F)cc4)c(CO)c3c2=O)cc1 do in these assays?
IP6K1 inhibitor: 2; KDM5B inhibitor: inconclusive

How did CC(=O)NC(CC(=O)N1CCN(CC(=O)Nc2cccc(C)c2C)CC1)c1ccccc1 (stereo not drawn) do in these assays?
KDM5B inhibitor: inactive

Results for COCCNC(=O)c1cc(C2CC2)nc2onc(C3CCNC3)c12 (stereo not drawn) ?
IP6K1 inhibitor: 16; KDM5B inhibitor: 79µM*

How did Cc1nc2ccc(C(=O)N3CC[C@](C)(O)[C@@H](O)C3)cc2nc1C do in these assays?
IP6K1 inhibitor: -4; KDM5B inhibitor: inactive

How did CCNC(=O)OC1CN(CC(C)C)C(=O)CN(C(=O)c2cccs2)C1 (stereo not drawn) do in these assays?
IP6K1 inhibitor: 39

What do the screens show for `Cc1noc(C)c1CN1CCNc2cnc(OCc3cccnc3)cc2C1`?
IP6K1 inhibitor: -2; KDM5B inhibitor: inconclusive

What do the screens show for `COCCCNC(=O)c1nc2nc(-c3ccccc3)c(Cl)cc2n1C`?
IP6K1 inhibitor: 21; KDM5B inhibitor: inactive

What do the screens show for `O=C(CCNC(=O)c1cccs1)Nc1cccnc1N1CCCC1`?
KDM5B inhibitor: inactive

Results for C[S+](=O)([O-])c1ccc(-c2nc(C(=O)NCCc3ccc(Cl)cc3)n3ccncc23)cc1 ?
IP6K1 inhibitor: -6; KDM5B inhibitor: 79µM*

Results for CC(C)c1nc2c(c(-c3ccc(O)cc3)n1)CCN(CC1CCCCC1)CC2 ?
IP6K1 inhibitor: 1; KDM5B inhibitor: inconclusive

How did Cn1cc(CN2CCc3ccccc32)ccc1=O do in these assays?
IP6K1 inhibitor: -4; KDM5B inhibitor: 10µM*

What do the screens show for `CCOC(=O)c1cccc(NC(=O)c2c(OCC)cc(=O)n3c2CCCC3)c1`?
IP6K1 inhibitor: -12; KDM5B inhibitor: inactive

Results for COc1ccc(CCCc2nnc(SCC(=O)Nc3cccc(C)c3)o2)cc1C ?
IP6K1 inhibitor: 10; KDM5B inhibitor: inactive

What do the screens show for `CCS(=O)(=O)N1CCC(Oc2ncccc2C(=O)N(C)C)C1` (stereo not drawn)?
IP6K1 inhibitor: 26; KDM5B inhibitor: inactive

What do the screens show for `O=C(NCC1CCCO1)c1ccc(-c2ccc(N3CCCCC3)nc2)cc1` (stereo not drawn)?
IP6K1 inhibitor: -3; KDM5B inhibitor: inconclusive

What do the screens show for `COc1ccc(C(=O)N2CCCCCNC(=O)[C@@H]3CCCC[C@@H]32)cc1F`?
IP6K1 inhibitor: -9; KDM5B inhibitor: inactive

What do the screens show for `COCC(=O)N(C1CCOCC1)C1CCN(C(=O)c2ccc(F)cc2)CC1`?
IP6K1 inhibitor: 0; KDM5B inhibitor: inactive

What do the screens show for `COc1ccc2cc(C3CN(Cc4nc(C(N)=O)no4)CCO3)ccc2c1` (stereo not drawn)?
IP6K1 inhibitor: -6; KDM5B inhibitor: 18µM*

Results for Cc1noc(-c2cccc(F)c2)c1C(=O)NCCc1cccc(Cl)c1 ?
IP6K1 inhibitor: -3; KDM5B inhibitor: inactive

How did O=[N+]([O-])c1ccccc1S(=O)(=O)Nc1ccccc1 do in these assays?
KDM5B inhibitor: inactive

Results for Cc1ccc2c(c1)N1C(=O)OC[C@@H]1CCN(C(=O)C1CCC1)C2 ?
IP6K1 inhibitor: -2; KDM5B inhibitor: inactive

What do the screens show for `Cn1nc(C2CCCN2)c2c(C(=O)NC3CC3)cc(C3CC3)nc21` (stereo not drawn)?
IP6K1 inhibitor: 10; KDM5B inhibitor: inconclusive

How did O=C(CC1C(=O)NCCN1Cc1ccc(-c2ccccc2)cc1)NC(CO)CO (stereo not drawn) do in these assays?
IP6K1 inhibitor: 21; KDM5B inhibitor: 20µM*

Results for COc1ccc(-c2nc(N3CCOCC3)cc3c2CN(CC2CC2)C3=O)cn1 ?
IP6K1 inhibitor: 5; KDM5B inhibitor: 35µM*

What do the screens show for `COc1cccc(C(O)c2nc(C(=O)N3CCN(c4ccccn4)CC3)c(C)o2)c1` (stereo not drawn)?
IP6K1 inhibitor: -11; KDM5B inhibitor: 25µM*

Results for CCn1c(CO)nnc1C1CC(NC(=O)CN2CCOCC2)C1 (stereo not drawn) ?
IP6K1 inhibitor: 23; KDM5B inhibitor: inactive

Results for Cn1nc(NC(=O)Cc2c[nH]c(=O)[nH]c2=O)c2c(N3CCOCC3)cccc21 ?
IP6K1 inhibitor: -12; KDM5B inhibitor: inconclusive

What do the screens show for `CC(C)(C)C(=O)NC1CCN(c2nc3ncccc3o2)CC1`?
IP6K1 inhibitor: -6; KDM5B inhibitor: 25µM*

Results for CC(C)NC(=O)c1ccc(-c2ccc(N3CCCCC3)nc2)cc1 ?
IP6K1 inhibitor: 2; KDM5B inhibitor: inconclusive

How did Cc1ccc(-c2n[nH]c(=O)c3ccccc23)cc1S(=O)(=O)N1CCCCC1 do in these assays?
KDM5B inhibitor: inactive
